The whole screen tested about 65,000 compounds, of which about 980 (1.5%) were called active. This is one part of a sample in which actives are shown more often than they occur.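 The calls were made as follows: active = activation above the mean of all tested compounds plus 3 SD (cut at about 49% in these data); inactive = the rest.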

The target of the assay is Nuclear receptor ROR-alpha (Homo sapiens) (UniProt P35398). The experiment in a line: activators of orphan receptor RORA, primary screen, cell-based, luminescence (AID 560).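 Also: 0% = DMSO-treated RORA cells and 100% = added signal equal to DMSO minus mock-transfected cells.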 As to conditions: CHO-K1 Gal4-RORA LBD luciferase reporter, at 10 µM, stronger effect = higher value, percent increase over mock-subtracted basal signal. A general note: A reporter such as luciferase makes a cellular process visible.
Nuclear receptor ROR-alpha (Homo sapiens), sequence (P35398 whole entry, looked up, the tested form may be a part): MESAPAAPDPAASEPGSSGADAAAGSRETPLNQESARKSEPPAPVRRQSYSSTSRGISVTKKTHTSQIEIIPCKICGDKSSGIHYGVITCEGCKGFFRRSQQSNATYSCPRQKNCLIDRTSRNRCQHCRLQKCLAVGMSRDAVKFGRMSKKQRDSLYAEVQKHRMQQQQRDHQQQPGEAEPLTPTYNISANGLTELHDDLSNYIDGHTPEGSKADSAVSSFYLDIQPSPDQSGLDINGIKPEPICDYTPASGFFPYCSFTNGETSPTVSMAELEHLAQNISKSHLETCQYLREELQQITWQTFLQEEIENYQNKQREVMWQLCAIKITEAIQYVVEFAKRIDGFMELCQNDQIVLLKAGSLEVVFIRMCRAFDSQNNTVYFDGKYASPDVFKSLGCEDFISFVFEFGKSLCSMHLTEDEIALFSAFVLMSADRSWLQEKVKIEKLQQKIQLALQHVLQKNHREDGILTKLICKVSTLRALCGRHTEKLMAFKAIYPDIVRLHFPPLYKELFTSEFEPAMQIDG
On to `COc1ccc(C2C(C(=O)Nc3ccccc3OC)=C(C)Nc3nnnn32)c(OC)c1` (stereo not drawn), for which the activation is 7.2% (inactive).

In the case of `O=C(CN1CCN(c2ccccn2)CC1)NCc1cccs1`, the activation was 1.8% (inactive).

In the case of `O=C(NC12CC3CC(CC(C3)C1)C2)N1CCCC(CO)C1` (stereo not drawn), the activation is -9.5% (inactive).

Take `CCOc1ccc(Nc2oc(Cc3ccccc3)nc2C#N)cc1`: the activation was 25.8% (inactive).

In the case of `O=C(Nc1cccc(Cl)c1)OCc1ccccn1`, the activation was 69.9% (active).

With `CCN(CC)C(=O)CSc1nnc(-c2cnccn2)n1-c1ccc(C)cc1`, the activation was 12% (inactive).

As for `COc1cccc2sc(Nc3nc(C)c(C(C)=O)s3)nc12`, the activation was 39.6% (inactive).

Consider `CC(=O)Nc1ccc(NS(=O)(=O)c2cc(C)sc2C)cc1`, for which the activation is -3% (inactive).

In the case of `Nc1ccc(-c2nnc(-c3ccc(-c4ccccc4)cc3)o2)cc1`, the activation is 60.7% (active).

With `CCN(CC)S(=O)(=O)c1cccc(C(=O)Nc2ccccc2)c1`, the activation was 2.7% (inactive).

With `CCn1c(SCCC(C)C)nnc1-c1c[nH]c2ccccc12`, the activation was 8.7% (inactive).

`O=C(Cn1nnc(-c2ccccc2)n1)NCc1ccccc1`: the activation is -3.8% (inactive).

In the case of `O=C(C1CCCO1)N1CCC(c2nc3ccccc3[nH]2)CC1` (stereo not drawn), the activation is -13.4% (inactive).

In the case of `O=C(c1cccs1)N1CCN(C(=O)N2CCOCC2)CC1`, the activation is 8.8% (inactive).

`CN(Cc1ccccc1)Cc1ccccc1F`: the activation was 5.2% (inactive).

Regarding `O=S(=O)(c1cccs1)N1CCc2ccccc2C1`, the activation was -7.5% (inactive).

`CC(=O)Oc1ccc(C(=O)Nc2nccs2)cc1`: the activation is 61% (active).

As for `C[N+]1(CCNC(=O)/C=N/O)CCCCC1`, the activation was -28.3% (inactive).

As to `O=C(CS(=O)(=O)Cc1ccccc1)NCC1CCCO1` (stereo not drawn), the activation was 11.4% (inactive).

On to `O=C(Nc1ccc(Cl)cn1)c1cnn2cccnc12`, for which the activation was 62% (active).

For the molecule `O=C(CSc1nnc(-c2cnccn2)n1Cc1ccco1)c1ccc(Cl)c(Cl)c1`, the activation was 1.4% (inactive).

In the case of `COC(=O)C(C)Sc1ccc2nnc(-c3cccc(F)c3)n2n1` (stereo not drawn), the activation is -8% (inactive).

As for `Cc1ccc(-n2c(SCC(=O)Nc3ccc4c(c3)OCO4)nnc2-c2ccoc2C)cc1`, the activation was -1.7% (inactive).

For `Cc1noc(C)c1C(=O)Nc1ccccn1`, the activation is -8.4% (inactive).

`COc1ccc(C(=O)Nc2ccc3c(c2)OCO3)cc1OC`: the activation is 69.8% (active).

Take `O=C(C1CCC1)N1CCc2cc(S(=O)(=O)NCc3cccnc3)ccc21`: the activation was 16.4% (inactive).

For the molecule `Cc1cc(Cl)c(S(=O)(=O)NCCC(=O)O)cc1OCC(N)=O`, the activation is -22.1% (inactive).

In the case of `N#C/C(=C1\CCCN1)c1nc(-c2ccccc2)cs1`, the activation was 6.4% (inactive).

As to `CC(=O)N1CC2(C)CN(C(C)=O)CC(C)(C1)C2=O`, the activation is -2% (inactive).

In the case of `COCc1nc2ccccc2n1Cc1ccccc1Br`, the activation was -6.2% (inactive).

With `O=C(Nc1nnc(CCc2ccccc2)s1)C1CCCO1` (stereo not drawn), the activation was 0.2% (inactive).

`O=C(CSc1nc2ccccc2[nH]1)c1cccs1`: the activation was 56.5% (active).

In the case of `CC(C)(C)c1ccc(C(=O)CSc2ncn[nH]2)cc1`, the activation was 54.2% (active).

In the case of `CC(=O)N1CCN(c2ccc(NCc3ccc(C(C)C)cc3)cc2)CC1`, the activation was -17.3% (inactive).

In the case of `Cc1cc(C(=O)OCC(=O)NCc2ccco2)c(C)n1-c1ccccc1`, the activation was 61.4% (active).

`CCNC(=O)CN(c1ccc(C)cc1)S(=O)(=O)c1ccc(SC)cc1`: the activation was -24% (inactive).

In the case of `CC(C)NS(=O)(=O)c1ccc(NC(=O)c2cccnc2)cc1`, the activation is 25.4% (inactive).

`CCN(CC)S(=O)(=O)c1cc(C(=O)Nc2ccccn2)ccc1C`: the activation is 59.6% (active).

With `CCOCCCNS(=O)(=O)Cc1ccccc1`, the activation is -16.2% (inactive).

Regarding `COc1ccc(-n2c(SC)nc(O)cc2=O)cc1`, the activation is -8.4% (inactive).

Take `CCOc1ccc(-c2nnc(-c3ccco3)o2)cc1`: the activation was -31.6% (inactive).

For the molecule `Cc1ccc(OCC(=O)Nc2ccc(-c3nnc(-c4ccco4)o3)cc2)cc1`, the activation is 20.8% (inactive).

With `O=C(Nc1ccc(Cl)cn1)Nc1cccs1`, the activation is 42.6% (inactive).

As for `CC1CCC(NC(=O)c2ccc(N3CCCC3=O)cc2)CC1` (stereo not drawn), the activation is 61.7% (active).

As for `COc1ccc(OC)c(N=Cc2c(O)[nH]c3ccccc23)c1`, the activation was -14.1% (inactive).

For the molecule `Oc1ccc2nc(Cc3ccccc3)[nH]c2c1`, the activation is 2.5% (inactive).

As for `COc1cc(OC)c(C(=O)NC2CCCCCC2)cc1OC`, the activation is -17% (inactive).

Turning to `Cc1ccsc1C(=O)OCC(=O)c1cc(C)n(CC2CCCO2)c1C` (stereo not drawn), the activation was -85.1% (inactive).

Turning to `CCN1C(=O)/C(=C\N2CCN(c3ccccc3)CC2)SC1=S`, the activation was -18% (inactive).

Take `CCN1C(=O)/C(=C2\SC(N3CCCCC3)=NC2=O)c2ccccc21`: the activation is 84.9% (active).

On to `CC(=O)N1CSCC1C(=O)O` (stereo not drawn), for which the activation was 15.8% (inactive).

Consider `Cc1ccccc1Nc1nc(N)nc(CN2CCN(c3ccccn3)CC2)n1`, for which the activation is -2.8% (inactive).

Take `COc1ccc(NC(=O)c2ccc(OC)cc2)cc1`: the activation was 25.7% (inactive).

Take `CC(C)CC(=O)N=C1SC2CS(=O)(=O)CC2N1CCc1ccccc1` (stereo not drawn): the activation was -3.3% (inactive).

As for `CCn1cc(C(=O)NCC2CCCO2)c(=O)c2cc(S(=O)(=O)N3CCCCC3)ccc21` (stereo not drawn), the activation was -5.2% (inactive).

In the case of `O=C(NCc1cn2ccsc2n1)Nc1cccc(Cl)c1`, the activation is 45.8% (inactive).

Turning to `CCOC(=O)c1cnc(SCC(=O)NCc2ccco2)nc1N`, the activation is -10.7% (inactive).

Consider `Cn1c(=O)n(C)c2cc(C(=O)Nc3ccc4c(c3)OCO4)ccc21`, for which the activation is 19.1% (inactive).

On to `CC(=O)CSc1nnc(CSc2ncccn2)n1C1CCCCC1`, for which the activation is -9.7% (inactive).

With `O=C(Nc1ccc(-c2nnc(-c3ccccc3)o2)cc1)C1CCCO1` (stereo not drawn), the activation was 32.9% (inactive).

As for `CN(c1ccc(C(=O)NCCC2=CCCCC2)cc1)S(C)(=O)=O`, the activation is 63% (active).

On to `COCCNC(=O)CN1C(=O)CSc2ncccc21`, for which the activation is 18.9% (inactive).

For `O=c1/c(=C/c2ccc(CNS(=O)(=O)c3ccccc3)o2)sc2n1CCN=2`, the activation is -17.5% (inactive).

In the case of `Fc1c(F)c(C(F)(F)F)c(F)c(F)c1N1CCN(c2ccc3nnc(C(F)(F)F)n3n2)CC1`, the activation is -6.8% (inactive).

For `Cc1ccc(S(=O)(=O)C2(S(=O)(=O)c3ccc(C)cc3)CCCC2)cc1`, the activation was 36.3% (inactive).

Turning to `COc1cccc(C(=O)c2cc3ccc(O)cc3oc2=O)c1`, the activation is 0.2% (inactive).

In the case of `COc1ccc(C)c2sc(=NC(=O)c3ccc(C#N)cc3)n(C)c12`, the activation was 84.6% (active).

Take `CCOC(=O)NCc1ccc2c(c1)OCO2`: the activation was -14.5% (inactive).

Source of the values: PubChem BioAssay AID560 (The Scripps Research Institute Molecular Screening Center, 2006).
